Where “and” joins values, the source holds several entries; their conditions need not be identical. Identical values can stand only once. Screen size: about 16,000 compounds; about 2,600 (16%) were called active. About 20% were inconclusive and are not listed. Calls follow the shape of the dose curve; as a rule, active = well fitted curve in the direction sought with a large enough effect; inconclusive = small, poorly fitted or top-dose-only effect, or effect the other way; inactive = no such curve, though single readings can be large or run the other way. The list is a sample of the results. The source holds several records for some structures; these can differ, active in one and inactive in another.
Target: Cytochrome P450 2D6 (Homo sapiens) (UniProt P10635)
Sequence (P10635 whole entry, looked up): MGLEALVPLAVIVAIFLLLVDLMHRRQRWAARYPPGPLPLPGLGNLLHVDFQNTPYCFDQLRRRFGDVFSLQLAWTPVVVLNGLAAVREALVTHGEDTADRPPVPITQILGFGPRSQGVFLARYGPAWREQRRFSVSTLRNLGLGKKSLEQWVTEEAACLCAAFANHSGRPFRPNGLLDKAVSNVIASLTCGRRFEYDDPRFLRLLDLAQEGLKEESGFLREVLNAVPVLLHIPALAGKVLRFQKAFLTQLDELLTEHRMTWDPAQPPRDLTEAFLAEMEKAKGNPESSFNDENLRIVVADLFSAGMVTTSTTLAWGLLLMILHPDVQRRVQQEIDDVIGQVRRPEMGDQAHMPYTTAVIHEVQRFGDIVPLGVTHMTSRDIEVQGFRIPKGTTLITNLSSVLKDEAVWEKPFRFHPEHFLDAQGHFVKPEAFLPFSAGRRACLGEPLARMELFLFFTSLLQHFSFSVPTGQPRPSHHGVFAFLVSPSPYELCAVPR
Test: Cytochrome panel assay with activity outcomes
Conditions: recombinant CYP, pro-luciferin dealkylation, luminescence, p450-cyp2d6; series mostly up to 57.1 µM; activity, negative = inhibition: at the top concentration
% is scaled to controls: 0 for no effect and ±100 for the full control effect.

Row | SMILES | activity, negative = inhibition | AC50
1 | COc1ccccc1CNc1ncncc1-c1ccoc1 | – | 20 µM (active)
2 | O=C(O)/C=C\C(=O)Nc1ccc2c(c1)C(=O)c1cc(F)ccc1-2 | -18.3% [at 11.4 µM] (inactive) | –
3 | O=C(OCc1nc2ccccc2[nH]1)C12CC3CC(CC(C3)C1)C2 | – | 15.8 µM (active)
4 | CO[C@H]1COC(=O)CCC[C@H](C)[C@@H](OC)COC(=O)C/C=C\[C@@H]1C | -0.797% [at 11.4 µM] (inactive) | –
5 | O=C(O)c1ccc(S(=O)(=O)N=Nc2c(O)[nH]c3ccccc23)cc1 | 17% [at 11.4 µM] (inactive) | –
6 | CCOC(=O)N1CCN(C(=O)CSCc2ccc(Cl)cc2)CC1 | -16% (inactive) | –
7 | O=C(OCCN1CCCCC1)c1c[nH]c2ccccc12 | 4.62% (inactive) | –
8 | CCOC(=O)c1cnc(-c2ccccc2)nc1Oc1cccc(Cl)c1 | -10.8% (inactive) | –
9 | CC(C)n1c(O)c(/C=C2\C=Nc3ccccc32)sc1=Nc1ccccc1 | -18% (inactive) | –
10 | O=C(CCn1nc(-c2ccc(Cl)cc2)ccc1=O)NCc1ccccn1 | -5.6% (inactive) | –
11 | COC(=O)[C@H](Cc1ccccc1)NC(=O)N1CCN(Cc2ccccc2)CC1 | – | 11.2 µM (active)
12 | Cc1cc(=O)c2ccccc2[nH]1 | 15.9% (inactive) | –
13 | N#Cc1c2c(c(-n3cnc4ccccc43)n3c1nc1ccccc13)CCC2 | 1.48% (inactive) | –
14 | COc1ccc(O[C@H]2C=C[C@@H](c3ccccc3)O[C@@H]2CO/N=C(\C)CCN2CCc3nc(-c4ccccc4)c(-c4ccccc4)cc3C2)cc1 | -14.1% [at 11.4 µM] (inactive) | –
15 | CCOc1ccc(OCCOCCN2CCc3ccccc3C2)cc1 | – | 1.12 µM (active)
16 | CCc1ccc(/C=C\C(=O)N2CCc3ccccc3C2)cc1 | -12.9% (inactive) | –
17 | C[C@@]12CCC(=O)C=C1CC[C@@H]1[C@@H]2[C@H](O)C[C@]2(C)[C@@H]1CC[C@]2(O)C(=O)COC(=O)CCC(=O)O | 1.71% (inactive) | –
18 | CCOc1ccccc1C1C(C#N)=C(N)Oc2n[nH]c(CC)c21 (stereo unspecified) | -15.4% (inactive) | –
19 | COc1ccc(C2(CNC(=O)/C=C/c3ccco3)CCCC2)cc1OC | -19.2% (inactive) | –
20 | CC(C)=CCNc1ncnc2nc[nH]c12 | 10.2% [at 11.4 µM] (inactive) | –
21 | CC(C)Cc1nnc(NC(=O)c2ccc([N+](=O)[O-])cc2)s1 | -2.73% (inactive) | –
22 | O=C(c1ccc2c(=O)n(Cc3ccco3)c(=S)[nH]c2c1)N1CCN(c2ccccc2)CC1 | -19.2% (inactive) | –
23 | CC(C)(CO)N1CCN(C(=S)Nc2ccccc2)CC1 | -13.1% [at 11.4 µM] (inactive) | –
24 | CC1=NN(c2ccccc2)C(=O)C1 | -20.1% (inactive) | –

Row | SMILES | activity, negative = inhibition | AC50
25 | COc1cc(CNCc2cccs2)ccc1OCC(N)=O | – | 2 µM (active)
26 | CN(C)c1ncc2nc(-c3cc(F)cc(F)c3)c(=O)n(Cc3cccs3)c2n1 | -2.95% (inactive) | –
27 | Nc1nc(-c2ccc3ccccc3c2)cc(-c2cc(-c3ccc4ccccc4c3)nc(N)n2)n1 | 1.49% [at 11.4 µM] (inactive) | –
28 | CCOC(=O)C1=C(C)Nc2ncnn2C1c1cccnc1 (stereo unspecified) | 3.65% (inactive) | –
29 | Cc1oc(=O)c(NC(=O)c2ccccc2)cc1C(=O)c1ccccc1 | -15.9% (inactive) | –
30 | C/C(=N\NC(N)=S)c1ccc[nH]1 | 7.95% [at 11.4 µM] (inactive) | –
31 | CCOC(=O)c1sc2nc(CC(=O)OC)nc(NCc3ccc(F)cc3)c2c1C | – | 25.1 µM (active)
32 | Cc1nn(Cc2ccccc2Cl)c(C)c1NC(=O)CCCn1nc(C)c([N+](=O)[O-])c1C | -6.51% (inactive) | –
33 | CCCC/C=C/C(NC(=O)Oc1cccc(C(F)(F)F)c1)c1ccccc1 (stereo unspecified) | – | 1 µM (active)
34 | C/C=C\C[C@@H](C)[C@@H](O)[C@H]1C(=O)N[C@@H](CC)C(=O)N(C)CC(=O)N(C)[C@@H](CC(C)C)C(=O)N[C@@H](C(C)C)C(=O)N(C)[C@@H](CC(C)C)C(=O)N[C@@H](C)C(=O)N[C@H](C)C(=O)N(C)[C@@H](CC(C)C)C(=O)N(C)[C@@H](CC(C)C)C(=O)N(C)[C@@H](C(C)C)C(=O)N1C | -14.7% (inactive) | –
35 | Cn1nc(C(F)(F)F)c(/C=N/OCc2c(Cl)cccc2Cl)c1Cl | -4.38% (inactive) | –
36 | COc1ccc(S(=O)(=O)N2CCc3ccccc3C2)cc1OC | 26.5% (inactive) | –
37 | O=C(Nc1c(C(=O)N2CCOCC2)cnn1-c1ccccc1)c1ccco1 | 10.7% (inactive) | –
38 | COCCCn1c(=S)[nH]c2ncccc2c1=O | -7.67% (inactive) | –
39 | COc1ncnc(NS(=O)(=O)c2ccc(N)cc2)c1OC | -2.5% [at 25.6 µM] (inactive) | –
40 | c1ccc(CSc2nnc([C@@H]3CCCN3)o2)cc1 | -29.5% (inactive) | –
41 | FC(F)(F)c1ccccc1-c1ccc2ncnc(NC3CCNCC3)c2c1 | -19.2% (inactive) | –
42 | CC(C)Oc1cccc(-n2c(CCc3c[nH]c4ccc(Br)cc34)nc3ccccc3c2=O)c1 | 5.78% (inactive) | –
43 | C[C@@]1(CCOCc2ccccc2)NC(=O)NC1=O | -5.74% [at 11.4 µM] (inactive) | –
44 | C(=C1/CCCC2=C1Nc1ncnn1C2c1ccccc1)/c1ccccc1 (stereo unspecified) | 2.54% (inactive) | –
45 | COc1cc(OC)cc(C(=O)Nn2cc(C(=O)N3CCN(C)CC3)c3ccccc3c2=O)c1 | -15.2% (inactive) | –
46 | CCCSc1nc(SCC(=O)NCc2ccccc2)c2c3c(sc2n1)COC(C)(CC)C3 (stereo unspecified) | -15.9% (inactive) | –
47 | C=CCSc1nc2c(sc3nc(C)cc(C)c32)c(=O)[nH]1 | 2.23% (inactive) | –
48 | C/C(CCC(=O)OC[C@@H]1O[C@H](C#Cc2ccccc2)C=C[C@@H]1Oc1ccc(C)cc1)=N/OC[C@@H](O)COCc1ccco1 | 5.64% [at 11.4 µM] (inactive) | –

Row | SMILES | activity, negative = inhibition | AC50
49 | CCN1CCN(CCCNC(=O)C(NC(=O)C2CCC(C)CC2)C(C)C)CC1 (stereo unspecified) | 2.19% (inactive) | –
50 | CN(C)S(=O)(=O)Oc1ccc(Cl)cc1C(=O)Nc1cccc(C(F)(F)F)c1 | 16.8% (inactive) | –
51 | COc1cc(N=c2ssnc2Cl)cc(OC)c1OC | – | 3.16 µM (active)
52 | CCOc1ccc(C(=O)Nc2ccccc2N2CCCC2)cc1 | – | 3.16 µM (active)
53 | CCSC(=N)N | – | inactive and 3.98 µM (active)
54 | CN(C)C(=O)c1ccc(-c2cncnc2Nc2ccccc2)cc1 | -2.66% (inactive) | –
55 | CC(=O)OC[C@@H]1O[C@@H](O/N=C2/C[C@@H](O)[C@@H](O)[C@@H]3[C@@H]4C(=O)N([C@@H](C)c5ccccc5)C(=O)[C@H]4CC[C@@H]23)[C@H](OC(C)=O)[C@H](OC(C)=O)[C@@H]1OC(C)=O | -0.595% [at 11.4 µM] (inactive) | –
56 | CC(=O)N(/N=C1\Sc2ccccc2C1=O)c1ccccc1C | 14.4% (inactive) | –
57 | O=C(O)[C@H](Cc1cc(I)c(O)c(I)c1)C1CCCCC1 | 10.8% [at 11.4 µM] (inactive) | –
58 | CCOC(=O)c1sc2nc3c(cc2c1N)COC(C)(CC)C3 (stereo unspecified) | – | inactive
59 | CC(C)C(=O)Nc1ccc(Sc2ccc(F)cc2)cc1 | -18.6% (inactive) | –
60 | COc1ccccc1C(c1nnnn1C(C)(C)C)N1CCN(Cc2ccncc2)CC1 (stereo unspecified) | – | 2.82 µM (active)
61 | Cc1ccc(S(=O)(=O)Nc2ccc(=O)n(Cc3ccc(Cl)c(Cl)c3)c2)cc1 | – | 3.98 µM (active)
62 | O=C1C[C@@H](O)[C@@H](O)[C@H]2[C@@H]3C(=O)N(Cc4ccc5c(c4)OCO5)C(=O)[C@@H]3CC[C@H]12 | 14% [at 11.4 µM] (inactive) and -16.6% [at 11.4 µM] (inactive) | –
63 | CNc1ncc(C(=O)c2ccccc2)s1 | -7.9% (inactive) | –
64 | O=C(Nc1ccccc1)N1CC2(CCN(C(=O)c3cnccn3)CC2)C1 | -6.12% (inactive) | –
65 | Cc1ccc(OCC(=O)N/N=C\c2c(C)n(C)c3ccccc23)c([N+](=O)[O-])c1 | -14.9% (inactive) | –
66 | C=CCN1C(=NC(=O)CC)SC2CS(=O)(=O)CC21 (stereo unspecified) | -2.84% (inactive) | –
67 | Cn1cc(C(=O)c2cccc(Cl)c2Cl)cc1C(=O)O | 0.979% (inactive) | –
68 | COc1ccccc1CN1CC[C@@]2(CCCN(S(=O)(=O)c3ccccc3)C2)C1 | – | 0.01 µM (active)
69 | CN[C@]1(C)[C@@H]2CC[C@@H](C2)C1(C)C | 5.59% (inactive) | –
70 | CCOC(=O)c1c(NC(=O)C2C3CCC(O3)C2C(=O)O)sc(C)c1-c1ccc(C)cc1 (stereo unspecified) | -1.43% (inactive) | –
71 | COc1c(NC(C)=O)c2ccccc2c2ccccc12 | -0.0075% [at 11.4 µM] (inactive) | –
72 | CC(NC(=O)CN1CCCC1)C12CC3CC(CC(C3)C1)C2 (stereo unspecified) | -17.4% (inactive) | –

Row | SMILES | activity, negative = inhibition | AC50
73 | COc1ccccc1CCn1c(=O)c(-c2cc(F)cc(F)c2)nc2cncnc21 | -11.2% (inactive) | –
74 | O=C(O)c1c[nH]c2c(ccc3[nH]cc(C(=O)O)c(=O)c32)c1=O | -3.58% [at 11.4 µM] (inactive) | –
75 | COC(=O)C1(CC(C)C)C=C2C(=C(c3ccccc3)C(=O)C2C)CN1 (stereo unspecified) | -13.8% (inactive) | –
76 | O=C1CSC(c2ccccn2)N1c1ccc(Cl)c(Cl)c1 (stereo unspecified) | -11.2% (inactive) | –
77 | COCn1c2ccccc2c2nnc(C(C)=O)nc21 | -15.8% [at 11.4 µM] (inactive) and -6.91% [at 11.4 µM] (inactive) | –
78 | NCCS | -1.11% (inactive) | –
79 | CC1=NC(C)(C)Cc2ccccc21 | – | 14.1 µM (active)
80 | CS(=O)(=O)N1CCC2(CCCN(c3ccncc3)C2)CC1 | -9.57% (inactive) | –
81 | O=C(O)c1nc(-c2ccccc2)[nH]c1C(=O)O | -20.9% [at 11.4 µM] (inactive) | –
82 | CSC(=N)N | – | inactive and 50.1 nM (active)
83 | Cc1cccc(OC(=O)CN2C(=O)C3C4CCC(C4)C3C2=O)c1C (stereo unspecified) | – | inactive
84 | CC(=O)O[C@H]1C2=CO[C@H](C)[C@H]3[C@H]4C5=C([C@H](O)[C@H]6O[C@@H]6C5=O)[C@H](O[C@H]4C)[C@@]23C(=O)[C@H]2O[C@@H]21 | 17.5% [at 11.4 µM] (inactive) | –
85 | CS(=O)(=O)N1CCC2(CCN(c3ccccc3)CC2)CC1 | 14.5% (inactive) | –
86 | C=C(C)C(=O)N1CC2(CC(c3cccc(NC(=O)c4ccccc4)c3)=NO2)C[C@@H]1C(N)=O (stereo partly specified) | -3.06% (inactive) | –
87 | Cc1cc(-c2ccc(Cl)cc2)oc(=O)c1NC(=O)c1ccccc1 | -25.3% (inactive) | –
88 | COc1ccc(C(=O)N2CCC[C@@]3(CCN(C(=O)Nc4ccccc4)C3)C2)cc1 | 8.36% (inactive) | –
89 | COc1ccc(-c2nc3cnc(N4CCNCC4)nc3n(Cc3cccs3)c2=O)cc1 | -6.46% (inactive) | –
90 | COc1ccc(C(=O)N2CCC3(CCN(Cc4ccncc4)CC3)CC2)cc1 | -11.6% (inactive) | –
91 | COc1ccc(CC(=O)NCc2ccccn2)cc1OC | -3.31% (inactive) | –
92 | CC1(C)OCC([C@H](O)C2=CCCCC2=O)CO1 | 9.36% [at 11.4 µM] (inactive) | –
93 | CC1(C)CC(=O)C2=C(C1)N(c1ccc(F)cc1)C(N)=C(C#N)C2c1cccs1 (stereo unspecified) | -3.42% (inactive) | –
94 | CN(C)C(=O)c1ccc(-c2ccc3ncnc(N4CCC(C(=O)O)CC4)c3c2)cc1 | 2.88% (inactive) | –
95 | Cn1c(=O)c(-c2ccccc2)nc2cnc(N3CCOCC3)nc21 | -3.69% (inactive) | –
96 | OC[C@@H]1O[C@H](n2cnc3c(/C=C(\O)c4ccccc4)ncnc32)[C@H](O)[C@@H]1O | 3.57% [at 11.4 µM] (inactive) | –
